Results taken from PubChem BioAssay (EPA / NIEHS).
Records with an inconclusive call do not appear. The source made the active and inactive calls. Rule for the calls, unless noted: active = hit-call score of the fitted dose curve at least 0.9, where 1 is the maximum; inactive = score below 0.9.

Key:
[1] = CCTE_Shafer_MEA_acute_synchrony_index: CCTE's Neural Acute Assay for Synchrony, Shafer Lab (AID 2284027);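 note: network synchrony index of spontaneous spiking in primary rat cortical neurons on MEAs; fitted for loss of signal so actives lower synchrony relative to DMSO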
In short: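 Primary rat cortical neurons on 16-electrode MEA wells were recorded 40 min at baseline (DIV 13 or 15) and 40 min after compound (0.03-40 uM) at 37 C. Synchrony index (0-1) expressed as percent change from baseline, versus DMSO.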

[2] = CCTE_Deisenroth_AIME_96WELL_CTox_Active: Cytotoxicity Assessment (CTOX) in CCTE's 96-well Estrogen Receptor Transactivation Assay with AIME metabolic competence (metabolism positive), Deisenroth Lab (AID 2284028; active = hit-call score of the fitted dose curve at least 0.9, where 1 is the maximum)
In short: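 Chemicals (0.002–200 uM) were first incubated 2 h with alginate-immobilized phenobarbital/beta-naphthoflavone-induced male rat liver S9; conditioned medium then went onto VM7Luc4E2 cells for 24 h, with viability read by protease-substrate fluorescence, fitted bidirectionally.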

[3] = CCTE_Deisenroth_AIME_96WELL_CTox_Inactive: Cytotoxicity Assessment (CTOX) in CCTE's 96-well Estrogen Receptor Transactivation Assay without AIME metabolic competence (metabolism negative), Deisenroth Lab (AID 2284029; active = hit-call score of the fitted dose curve at least 0.9, where 1 is the maximum)
In short: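 Chemicals (10-point series, 0.002-200 uM) were incubated 2 h with alginate-water microspheres lacking S9. The conditioned medium was then transferred onto VM7Luc4E2 cells for 24 h. Viability was measured by protease-substrate cleavage to a fluorescent probe, with loss of signal fitted bidirectionally; n≥4 experimental replicates.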

[4] = CCTE_Deisenroth_AIME_384WELL_CTox_Active: Cytotoxicity Assessment (CTOX) in CCTE's 384-well Estrogen Receptor Transactivation Assay with AIME metabolic competence (metabolism positive), Deisenroth Lab (AID 2284037; active = hit-call score of the fitted dose curve at least 0.9, where 1 is the maximum;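 note: activity means signal loss indicating cell death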)
In short: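 Cytotoxicity in VM7Luc4E2 breast cells, 24 hour, measured as protease-substrate fluorescence loss, after 2-hour metabolic conditioning with induced rat hepatic S9 in alginate microspheres. Concentrations 0.002 - 200 uM, 10 points, bidirectional fitting.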

[5] = CCTE_Deisenroth_AIME_384WELL_CTox_Inactive: Cytotoxicity Assessment (CTOX) in CCTE's 384-well Estrogen Receptor Transactivation Assay without AIME metabolic competence (metabolism negative), Deisenroth Lab (AID 2284039; active = hit-call score of the fitted dose curve at least 0.9, where 1 is the maximum;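 note: cell viability via live-cell protease substrate cleaved to fluorescent probe; cells exposed 24 h to medium preincubated 2 h with alginate-water beads without S9; loss of fluorescence signal means loss of viability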)
In short: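 Fluorescent protease-substrate viability readout after 24 h exposure of VM7Luc4E2 cells to conditioned medium. Chemicals (0.002–200 uM) first sat 2 h over alginate-water beads, no S9. Data fitted bidirectionally, loss of signal meaning viability loss.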

[6] = CCTE_Shafer_MEA_dev_active_electrodes_number: CCTE's Neural Network Formation Assay for Number of Active Electrodes, Shafer Lab (AID 2284040; active = hit-call score of the fitted dose curve at least 0.9, where 1 is the maximum;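 for AC50: potency for loss of active electrodes versus DMSO so lower counts are hits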)
In short: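 Rat cortical primary cultures, 1.5 x 10^5 cells/well, PEI-coated MEA, laminin drop. Continuous exposure DIV 0–12; full media/compound change DIV 5, 9. Readout: electrodes with mean firing ≥5 spikes/min; AUC across days; loss vs DMSO.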

[7] = CCTE_Shafer_MEA_dev_bursting_electrodes_number: CCTE's Neural Network Formation Assay for Number of Bursting Electrodes, Shafer Lab (AID 2284043; active = hit-call score of the fitted dose curve at least 0.9, where 1 is the maximum;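 for AC50: potency is for loss of bursting electrodes relative to DMSO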)
In short: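 Read-out is the per-well number of electrodes bursting at least once every 2 minutes, recorded on days 5, 7, 9 and 12 and collapsed by trapezoidal area under the curve. Cultures were primary rat cortical neurons on MEA plates, treated continuously from plating.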

[8] = CCTE_Shafer_MEA_dev_per_burst_interspike_interval: CCTE's Neural Network Formation Assay for Burst Interspike Interval, Shafer Lab (AID 2284044);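 note: mean spike spacing inside bursts as AUC over recordings on days 5 7 9 12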
In short: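 Neurons from rat cortex plated onto PEI-coated MEA wells with laminin […] at 1.5 x 10^5 cells/well, then treated from day 0. Media and compound fully replaced on DIV 5 and 9. Extracellular spontaneous firing recorded four times; interspike interval per burst summarised as AUC.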

[9] = CCTE_Shafer_MEA_dev_burst_duration_mean: CCTE's Neural Network Formation Assay for Mean Burst Duration, Shafer Lab (AID 2284045)
In short: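 Read-out: average first-to-last-spike interval within single-electrode bursts, averaged over bursting electrodes per well, then summarised as area under the curve across days 5, 7, 9 and 12. Developing rat cortical networks were exposed from day 0.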

[10] = CCTE_Shafer_MEA_dev_interburst_interval_mean: CCTE's Neural Network Formation Assay for Mean Interburst Interval, Shafer Lab (AID 2284046);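 note: well-mean interburst interval of bursting electrodes as AUC over four recording days; curve fitted for decrease in interburst interval relative to DMSO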
In short: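 Primary rat cortical neurons on PEI-coated 48-well MEA plates (laminin added with cells at plating) (16 electrodes/well), exposed from plating day 0 with renewal at DIV 5 and 9. Mean inter-burst interval averaged over bursting electrodes, AUC across days 5, 7, 9, 12; DMSO baseline.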

[11] = CCTE_Shafer_MEA_dev_inter_network_spike_interval_mean: CCTE's Neural Network Formation Assay for Mean Inter-network Spike Interval, Shafer Lab (AID 2284047)
In short: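 Mean time between consecutive network-spike peaks, recorded extracellularly (adaptive spike detection) on DIV 5, 7, 9 and 12, summarized as trapezoidal AUC. Rat cortical cultures on MEAs dosed continuously days 0–12, re-dosed at feeds; loss-of-signal fit relative to DMSO.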

[12] = CCTE_Shafer_MEA_dev_network_spike_peak: CCTE's Neural Network Formation Assay for Mean Number of Electrodes in Network Spike, Shafer Lab (AID 2284049);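 for AC50: fitted for loss of signal meaning fewer electrodes in network spikes than DMSO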
In short: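 Rat cortical primary culture, 1.5 x 10^5 cells/well, 48-well MEA (16 electrodes/well). Dosing day 0 through DIV 12, full media/compound exchange DIV 5, 9. AxIS adaptive spike detection; AUC over days 5/7/9/12; loss-of-signal vs DMSO.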

[13] = CCTE_Shafer_MEA_dev_spike_duration_mean: CCTE's Neural Network Formation Assay for Mean Spike Duration, Shafer Lab (AID 2284051);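 note: mean network spike duration pooled as area under curve over DIV 5 to 12 recordings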;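 for AC50: potency for a decrease in mean network spike duration versus DMSO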
In short: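 Spontaneous activity was recorded on days 5, 7, 9 and 12 from rat cortical cultures grown on microelectrode arrays and dosed continuously from day 0, with media and compound renewed after the DIV 5 and 9 recordings. Network-spike duration was collapsed by area under the curve.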

[14] = CCTE_Shafer_MEA_dev_network_spike_duration_std: CCTE's Neural Network Formation Assay for Standard Deviation of Network Spike Duration, Shafer Lab (AID 2284052);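 note: hits are decreases in network spike duration SD versus DMSO vehicle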
In short: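 Network spike duration variability was collapsed across recordings on days 5, 7, 9 and 12 by trapezoidal area-under-curve and fitted downward against DMSO. Cultures were rat cortical neurons on PEI-coated MEA plates, dosed continuously from plating, refed with compound DIV 5/9.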

[15] = CCTE_Shafer_MEA_dev_per_network_spike_spike_percent: CCTE's Neural Network Formation Assay for Percent of Spikes in a Network Spike, Shafer Lab (AID 2284054)
In short: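 Rat primary cortical cultures, 1.5 x 10^5 cells/well on MEA. Continuous compound exposure d0–12, medium/compound renewed DIV 5, 9. Network-spike spike % (0.05 s peak window), AUC over 4 recordings, DMSO baseline.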

[16] = tested on: DIO2 (gene 1734); assay: CCTE_GLTED_hDIO2: CCTE's human Deiodinase 2 (DIO2) Inhibition Assay, Great Lakes Toxicology and Ecology Division (GLTED) Lab (AID 2284050; active = hit-call score of the fitted dose curve at least 0.9, where 1 is the maximum)
In short: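 Cell-free human DIO2 enzyme was incubated with test chemical for 3 h; iodide liberated from substrate was then quantified by the Sandell-Kolthoff reaction (absorbance), run in triplicate. Loss of signal versus DMSO baseline indicated inhibition.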

[17] = tested on: DIO3 (gene 1735); assay: CCTE_GLTED_hDIO3: CCTE's human Deiodinase 3 (DIO3) Inhibition Assay, Great Lakes Toxicology and Ecology Division (GLTED) Lab (AID 2284055; active = hit-call score of the fitted dose curve at least 0.9, where 1 is the maximum;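 note: potency is for inhibition seen as loss of released iodide signal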)
In short: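 Cell-free assay with human DIO3 enzyme produced by adenovirus expression; enzyme incubated with test chemical for 3 hours. Liberated iodide then measured by Sandell-Kolthoff absorbance; loss of signal versus DMSO baseline indicates inhibition, run in triplicate.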

[18] = CCTE_Shafer_MEA_dev_LDH: CCTE's Lactate Dehydrogenase Assay for Cytotoxicity in the Neural Network Formation Assay, Shafer Lab (AID 2284068; active = hit-call score of the fitted dose curve at least 0.9, where 1 is the maximum;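 note: exposure for twelve days from plating with re-dosing on DIV 5 and 9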)
In short: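 Primary rat cortical neurons were cultured on PEI-coated MEA plates and exposed from plating through day 12, with compound renewed at medium changes on DIV 5 and 9. LDH activity was read spectrophotometrically; loss of signal versus DMSO indicates reduced viability.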

Measured: AC50

Cn1c(=O)c2c(ncn2C)n(C)c1=O
inactive: [1] | [2] | [3] | [4] | [5] | [6] | [7] | [8] | [9] | [10] | [11] | [12] | [13] | [14] | [15]

O=C(O)CCN(C1(C(=O)NO)CCCC1)S(=O)(=O)c1ccc(Oc2ccc(F)cc2)cc1
inactive: [1]

O=C(OC[C@H]1O[C@@H](OC(=O)c2cc(O)c(O)c(OC(=O)c3cc(O)c(O)c(O)c3)c2)[C@H](OC(=O)c2cc(O)c(O)c(OC(=O)c3cc(O)c(O)c(O)c3)c2)[C@@H](OC(=O)c2cc(O)c(O)c(OC(=O)c3cc(O)c(O)c(O)c3)c2)[C@@H]1OC(=O)c1cc(O)c(O)c(OC(=O)c2cc(O)c(O)c(O)c2)c1)c1cc(O)c(O)c(OC(=O)c2cc(O)c(O)c(O)c2)c1
active: [16] 22400 nM | [17] 14800 nM

Nc1nc2ncc(CNc3ccc(C(=O)N[C@@H](CCC(=O)O)C(=O)O)cc3)nc2c(=O)[nH]1
inactive: [6] | [7] | [8] | [9] | [10] | [11] | [12] | [13] | [14] | [15] | [18]

CCN(C(=O)c1cc(C)cc(OC[C@H](C)Nc2ccncc2)c1)C(C)C
inactive: [4] | [5]

CNCc1ccc(NC(=O)c2c[nH]c3c2C(=O)CCC3)cc1
inactive: [4] | [5] | [8] | [9] | [10] | [11] | [14] | [15]
active: [6] 1980 nM | [7] 1980 nM | [12] 2030 nM | [13] 666 nM | [18] 865 nM
